# Measured values from PubChem BioAssay AID504333 (National Center for Advancing Translational Sciences (NCATS), 2011).
# Hit rate of the full screen: of about 360,000 compounds, about 16,000 (4.4%) were called active. Where a call stands in place of a potency, no number is given. Not shown: some 9% with an inconclusive outcome. The call rests on the fitted dose curve; in most records, active means well fitted inhibition curve with a large enough effect; inconclusive means small, poorly fitted or top-dose-only effect; inactive means no such curve, though single readings can be large or run the other way. The sample as a whole holds a higher share of actives than the screen did.
# Target: Bromodomain adjacent to zinc finger domain protein 2B (Homo sapiens) (UniProt Q9UIF8)
# Assay: qHTS Assay for Inhibitors of BAZ2B; further: nearly all actives have a fitted effect of over 60% in size
# Conditions: AlphaScreen BAZ2B-H3K14Ac peptide displacement; series mostly up to 114 µM
# From the text: BAZ2B (bromodomain adjacent to zinc finger domain, 2B) belongs to a family of ubiquitously expressed bromodomain containing proteins, which biological function has not yet been elucidated. […] The interaction of BAZ2B with ISWI mediated by the BAZ1 motif has recently been described. […] The protocol is based on the AlphaScreen (PerkinElmer) displacement assay developed by NCGC [5], but uses the peptide ligand Biot-H3K14Ac, a high affinity binding partner for BAZ2B, in an AlphaScreen format. Although AlphaScreen has significant advantages with its utility in a variety of epigenetic target assays, the primary screening data provided in this deposition should be used with caution due to the prevalence of screening artifacts. The top compound concentration tested was 110uM in this assay, which increases number of actives and potential artifacts. An AlphaScreen counterscreen is highly recommended to be run against any putative actives to eliminate non-specific artifacts. Alternatively, one can use other AlphaScreen assays in PubChem to filter out promiscuous hits. Eberharter, A. et al. ACF1 improves the effectiveness of nucleosome mobilization by ISWI through PHD-histone contacts. The EMBO journal 23, 4029-4039. 2004. PMID: 15457208 [2] Jones, M.H. et al. A novel family of bromodomain genes. Genomics 63, 40-45. 2000. PMID: 10662543 [3] Yasgar, et al. Compound Management for Quantitative High-Throughput Screening. JALA. 2008 Apr;13(2):79-89. PMID: 18496600 [4] Inglese, et al. Quantitative high-throughput screening: a titration-based approach that efficiently identifies biological activities in large chemical libraries. Proc Natl Acad Sci. 1;103(31):11473-8. 2006. PMID: 16864780 [5] Quinn et al. A chemiluminescence-based method for identification of histone lysine methyltransferase inhibitors. Mol Biosyst 6(5): 782-8. 2010. PMID: 20567762 [6] Baell,Holloway. New substructure filters for removal of pan assay interference compounds (PAINS) from screening libraries and for their exclusion in bioassays. J Med Chem. 53(7):2719-40. 2010. PMID: 20131845 NIH Molecular Libraries Probe Production Network [MLPCN] NIH Chemical Genomics Center [NCGC] Structural Genomics Consortium (SGC) NIH Grant: 5U54 MH084681-02
# To each well of a 1,536w plate, 2ul of BAZ2B protein (final 50nM) and 1ul biotinylated histone peptide acetylated at Lys14 [b-H3(5-23)K14Ac] (final 50nM) were added in 1x PBS buffer, pH 7.4, containing 0.01% Tween-20, using a nanoliter dispenser. Formation of a protein-peptide complex proceeded at room temperature for 30 min. A Kalypsys pin-tool was employed to transfer 23 nL of library compound solution in DMSO to each well. Following a 30 min incubation of the protein-peptide complex with compounds at room temperature, a mixture of 40 ug/mL each streptavidin-coated donor and nickel chelate acceptor AlphaScreen beads (final 10 ug/mL) were added in a 1ul dispense for a final volume of 4ul. A brief centrifugation followed (1000rpm, 1 min) and were then incubated protected from the light for 20 min at room temperature. Plates were read on an EnVision multilabel plate reader using the 1,536 plate HTS AlphaScreen aperture (excitation time 80 ms, measurement time 240 ms).
# Potency means the concentration at half of the fitted maximal effect.
# Bromodomain adjacent to zinc finger domain protein 2B (Homo sapiens), sequence (Q9UIF8 whole entry, looked up, the tested form may be a part): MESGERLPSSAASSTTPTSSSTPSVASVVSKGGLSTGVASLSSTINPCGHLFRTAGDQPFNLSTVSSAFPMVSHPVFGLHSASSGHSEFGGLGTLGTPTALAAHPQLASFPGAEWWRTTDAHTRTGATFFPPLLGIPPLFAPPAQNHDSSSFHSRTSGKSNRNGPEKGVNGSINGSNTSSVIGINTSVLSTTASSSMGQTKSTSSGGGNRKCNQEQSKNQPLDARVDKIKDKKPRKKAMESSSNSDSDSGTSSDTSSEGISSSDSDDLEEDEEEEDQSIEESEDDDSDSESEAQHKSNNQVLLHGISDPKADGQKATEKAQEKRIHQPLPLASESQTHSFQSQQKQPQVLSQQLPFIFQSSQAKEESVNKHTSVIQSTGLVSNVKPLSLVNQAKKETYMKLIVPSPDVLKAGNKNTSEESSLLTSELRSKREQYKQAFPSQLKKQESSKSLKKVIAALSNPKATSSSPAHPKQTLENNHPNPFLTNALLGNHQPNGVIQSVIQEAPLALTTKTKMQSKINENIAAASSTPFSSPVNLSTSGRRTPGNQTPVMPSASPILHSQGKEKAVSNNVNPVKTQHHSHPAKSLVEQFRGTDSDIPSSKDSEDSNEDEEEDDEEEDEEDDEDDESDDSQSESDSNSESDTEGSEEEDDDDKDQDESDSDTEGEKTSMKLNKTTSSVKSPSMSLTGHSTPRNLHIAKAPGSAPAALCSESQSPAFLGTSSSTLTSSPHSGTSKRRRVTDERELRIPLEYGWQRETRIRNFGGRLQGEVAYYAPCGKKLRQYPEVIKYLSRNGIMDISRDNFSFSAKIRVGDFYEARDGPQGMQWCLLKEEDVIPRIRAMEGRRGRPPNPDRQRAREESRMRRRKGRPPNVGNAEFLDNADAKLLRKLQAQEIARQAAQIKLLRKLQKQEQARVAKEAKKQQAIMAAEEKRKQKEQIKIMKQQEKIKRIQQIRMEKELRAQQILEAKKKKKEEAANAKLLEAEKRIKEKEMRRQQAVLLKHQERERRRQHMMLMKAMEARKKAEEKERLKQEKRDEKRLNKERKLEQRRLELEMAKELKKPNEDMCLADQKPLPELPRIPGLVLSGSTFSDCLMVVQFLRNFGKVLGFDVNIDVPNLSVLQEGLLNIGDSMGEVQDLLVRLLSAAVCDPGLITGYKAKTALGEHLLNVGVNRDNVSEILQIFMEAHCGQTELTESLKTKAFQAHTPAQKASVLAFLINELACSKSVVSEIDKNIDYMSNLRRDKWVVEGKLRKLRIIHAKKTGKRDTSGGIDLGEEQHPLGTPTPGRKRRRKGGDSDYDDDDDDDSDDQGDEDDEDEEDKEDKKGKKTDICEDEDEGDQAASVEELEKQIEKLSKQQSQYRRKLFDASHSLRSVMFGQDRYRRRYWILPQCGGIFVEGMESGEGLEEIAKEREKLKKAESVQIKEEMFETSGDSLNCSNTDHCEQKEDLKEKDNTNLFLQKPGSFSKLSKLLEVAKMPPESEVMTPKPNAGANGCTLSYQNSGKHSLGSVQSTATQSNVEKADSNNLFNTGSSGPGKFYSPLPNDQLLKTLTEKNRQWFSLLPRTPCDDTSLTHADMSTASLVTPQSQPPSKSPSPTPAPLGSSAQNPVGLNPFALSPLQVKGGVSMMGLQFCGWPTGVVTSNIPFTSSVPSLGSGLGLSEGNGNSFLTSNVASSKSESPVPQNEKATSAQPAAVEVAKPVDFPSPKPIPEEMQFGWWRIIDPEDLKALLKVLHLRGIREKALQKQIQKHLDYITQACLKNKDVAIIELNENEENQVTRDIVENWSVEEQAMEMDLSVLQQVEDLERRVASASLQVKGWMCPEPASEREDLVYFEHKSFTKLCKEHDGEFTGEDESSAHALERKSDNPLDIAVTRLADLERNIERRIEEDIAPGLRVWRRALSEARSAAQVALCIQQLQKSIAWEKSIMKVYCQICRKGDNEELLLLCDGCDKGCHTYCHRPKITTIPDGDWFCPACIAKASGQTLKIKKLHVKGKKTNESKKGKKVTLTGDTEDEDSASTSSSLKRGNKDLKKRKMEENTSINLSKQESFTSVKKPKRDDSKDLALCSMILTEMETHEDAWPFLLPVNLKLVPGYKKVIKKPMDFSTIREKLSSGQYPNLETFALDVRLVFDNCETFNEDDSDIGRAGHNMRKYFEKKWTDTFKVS
row,SMILES,Potency
1,O=C(Nc1ccccc1)c1nnsc1S(=O)(=O)c1ccc(Cl)cc1,44.7 µM (active)
2,COc1cccc(N2CCN(C(=O)CCCCCn3c(=O)[nH]c4ccccc4c3=O)CC2)c1,inactive
3,CCCCN(C)S(=O)(=O)c1ccc(C(=O)Nc2sc3c(c2C(N)=O)CC(C)(C)NC3(C)C)cc1,inactive
4,CCOC(=O)c1c(C)[nH]c(C)c1S(=O)(=O)NCC(=O)NCc1cccc(C)c1,inactive
5,COc1ccc(Nc2ncc(C(=O)Nc3cc(C)ccc3OC)c3ccccc23)cc1,inactive
6,Cc1ccc(OCCCC(=O)Nc2ccc(S(=O)(=O)Nc3cc(C)nc(C)n3)cc2)cc1,inactive
7,O=C1NN(c2ccccc2)C(=O)/C1=C/c1ccc(-c2cccc(C(=O)O)c2)o1,44.7 µM (active)
8,COc1ccc(CCNc2nc(-c3ccc(F)cc3)cc(C(F)(F)F)n2)cc1OC,inactive
9,COc1ccc(C2NC(=O)c3ccccc3N2)cc1 (stereo unspecified),inactive
10,O=C(CN1CCSCC1)N/N=C/c1ccc(F)cc1,50.1 µM (active)
11,COc1cccc(OCC(O)CN2CCN(CCO)CC2)c1 (stereo unspecified),inactive
12,Cc1cc(NC(=O)CSc2ncc(C(=O)Nc3ccc(Cl)cc3)c(=O)n2C)no1,inactive
13,COc1ccc(Cc2nc3ccc(C(=O)NCc4ccc(OC)cc4OC)cc3o2)cc1,inactive
14,O=C(NCCc1ccc(Cl)cc1)c1cccc(N2CCCC2=O)c1,inactive
15,COc1ccc(-n2nnc(-c3nsc(NC(=O)c4ccc(C)c(C)c4)n3)c2C)cc1Cl,inactive
16,c1ccc2c(CSCc3nc4ccccc4[nH]3)cccc2c1,inactive
17,Cc1onc(C(=O)NN)c1-c1csc(COc2ccccc2)n1,inactive
18,CCOC(=O)c1cc2c(=O)n3ccccc3nc2n(CC2CCCO2)c1=NC(=O)c1ccccc1F (stereo unspecified),inactive
19,CC(=O)c1c(C)n(-c2ccc(C)cc2)c2ccc(O)cc12,inactive
20,CCOc1ccc2nc(N3CCC(C(=O)Nc4cc(C)ccc4C)CC3)sc2c1,inactive
21,Cc1ccc(NC(=O)c2cc3ccccc3o2)cc1,inactive
22,COc1ccc(N(Cc2ccc(N(C)C)cc2)C(=O)c2ccc(S(C)(=O)=O)cc2)cc1,39.8 µM (active)

row,SMILES,Potency
1,Cc1c(C(=O)Nc2ccccn2)oc2ccc(Br)cc12,inactive
2,COc1ccc(CCNCc2c(-c3ccccc3)n(C)c3ccccc23)cc1,50.1 µM (active)
3,COC(=O)c1cn(C(=O)c2ccc(Cl)cc2)c2ccccc12,inactive
4,CC(=O)Nc1ccc(NC(=O)CCCc2nc(-c3ccc(C(C)(C)C)cc3)no2)cc1,inactive
5,CCc1cnc2c(c1SCC(=O)c1ccccc1)c(=O)n(C)c(=O)n2C,inactive
6,COc1ccc2c(c1OC)C(=O)c1ccccc1C2=O,inactive
7,CCOC(=O)c1ccc(NC(=O)CCn2cnnn2)cc1,inactive
8,Cc1nn(-c2ccccc2)c2c1C(c1cccc([N+](=O)[O-])c1)N(c1ccccc1)C(=O)N2 (stereo unspecified),inactive
9,NC(=O)C1CCN(C(=O)c2cccc(NC(=O)c3nsc4ccccc34)c2)CC1,inactive
10,CCOC(=O)c1c(NC(=O)COc2cc(C)ccc2C(C)C)sc(C)c1C,inactive
11,COc1ccccc1NC(=O)c1cc(C2CC2)nc2c1c(C)nn2-c1ccc(C)cc1,inactive
12,Cc1csc2nc(COC(=O)c3ccc(NC(=O)COc4ccccc4F)cc3)cc(=O)n12,inactive
13,Cc1ccc(OCCCC(=O)N2CCOCC2)c(C)c1,inactive
14,O=C(Nc1ccc(S(=O)(=O)N2CCC(c3nc4ccccc4s3)CC2)cc1)c1ccccc1F,inactive
15,COc1ccccc1C(=O)Nc1c(C(=O)Nc2ccc(C)cc2)oc2ccccc12,inactive
16,O=C(CN1C(=O)COc2ccc(S(=O)(=O)N3CCOCC3)cc21)N1CCN(c2cccc(Cl)c2)CC1,inactive
17,Cc1cccc(NC(=S)NCCN(C2CCCCC2)C2CCCC2)c1,inactive
18,CCC(=O)N1c2ccccc2CC1C(=O)N1CCN(c2cccc(OC)c2)CC1 (stereo unspecified),inactive
19,CCCCCCC(=O)Nc1nc(C)c(-c2csc(Nc3cccc(OC)c3)n2)s1,50.1 µM (active)
20,COc1ccc(C2C(C(C)=O)=C(O)C(=O)N2CCc2c[nH]c3ccccc23)cc1 (stereo unspecified),56.2 µM (active)
21,Cc1ccc(C(=O)NC(=S)NCCN2CCOCC2)cc1,inactive
22,Cc1ccc(S(=O)(=O)Nc2nc3ccccc3nc2N2CCc3ccccc3C2)cc1,inactive

row,SMILES,Potency
1,Cc1cccc(Nc2nc(C)nc(N)c2S(=O)(=O)c2ccccc2)c1,inactive
2,NC(=O)NC(CC(=O)NNC(=O)c1ccccn1)c1ccc(Cl)cc1 (stereo unspecified),inactive
3,Cc1noc2ncnc(NCc3ccccc3Cl)c12,inactive
4,C#CCOCCOCCOCCNc1nc(N2CCN(C(=O)[C@H](Cc3ccc(O)cc3)n3cc(C(N)CC(C)C)nn3)CC2)nc(N2CCN(C(=O)[C@H](CCC(=O)O)n3cc(C(N)[C@H](C)CC)nn3)CC2)n1 (stereo partly specified),70.8 µM (active)
5,O=[N+]([O-])c1ccccc1Nc1ccc(O)cc1,39.8 µM (active)
6,CCOc1ccc(CCNC(=O)c2csc3c2CCCCC3)cc1,inactive
7,O=C(O)c1ccccc1N=N/C(=N/Nc1cc(S(=O)(=O)O)ccc1O)c1ccccc1,11.2 µM (active)
8,Cc1cc(Cl)ccc1OCC(=O)N(Cc1ccc(N(C)C)cc1)C1CCS(=O)(=O)C1 (stereo unspecified),35.5 µM (active)
9,COc1cccc(N2CC(C(=O)Nc3c(C)cccc3C)CC2=O)c1 (stereo unspecified),inactive
10,Cc1ccc(C)c(OCC(=O)Nc2sc3c(c2C#N)CCCC3)c1C,inactive
11,O=C1c2ccccc2C2=Nc3ccccc3SC(c3ccccc3F)C12 (stereo unspecified),8.91 µM (active)
12,CCOc1cccc(NC(=O)c2ccc(F)c(S(=O)(=O)N(CC)c3cccc(C)c3)c2)c1,inactive
13,CCc1ccc(NC(=O)c2cc(S(=O)(=O)NC3CCCCCC3)ccc2F)cc1,inactive
14,Cc1ccccc1CNC(=O)C1CCCN(S(=O)(=O)N(C)c2ccc(F)cc2)C1 (stereo unspecified),inactive
15,CCCCN(CC)CCCNC(=O)Cn1ncc2c([nH]c3ccc(C)cc32)c1=O,inactive
16,CCOc1ccc(N(CC)C(=O)c2noc3c2COc2ccc(C)cc2-3)cc1,inactive
17,O=C(NCCc1ccco1)c1nn(Cc2ccccc2)c(=O)c2ccccc12,50.1 µM (active)
18,Cc1ccccc1-c1nc2cc(NC(=O)c3cccc(OCCC(C)C)c3)ccc2o1,inactive
19,CC(C)Cn1c(C2CC(=O)N(c3ccccc3Cl)C2)nc2ccccc21 (stereo unspecified),inactive
20,COc1cccc(C(=O)Nc2ccc3oc(-c4ccc5ccccc5c4)nc3c2)c1,inactive
21,O=c1cc(-c2ccccc2)n2c(SCc3ccccc3)nnc2[nH]1,inactive
22,COCCNC(=S)N1CCN(C)CC1,39.8 µM (active)
